In the supplement of paper PMC3842684:

What was measured:
[1] = tested on: P. falciparum NF54-pfs16-GFP early (I-III) stage gametocytes; assay: relative % inhibition of viable gametocyte number; higher = more gametocytocidal; conditions: stage: early (I-III) gametocyte, incubation 72 h
In short: (§1)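 In 384-well poly-D-lysine imaging plates, NF54 pfs16-GFP gametocytes (magnet-isolated, early I/IIa on day 2 or late on day 8; 10% parasitaemia, 0.1% haematocrit) received compound in duplicate at 5 or 0.5 µM. Plates stood 72 h at 37°C in 5% CO2 and 5% O2, then overnight with MitoTracker Red before confocal imaging, where elongated GFP objects with MitoTracker signal above cut-off counted as viable. Relative inhibition was calculated against vehicle and positive-control wells on the same plate.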

[2] = tested on: P. falciparum NF54-pfs16-GFP late (IV-V) stage gametocytes; assay: as above; conditions: stage: late (IV-V) gametocyte, incubation 72 h
In short: as §1

Structure (SMILES) | relative % inhibition ([1]; 0.5 µM) [%] | relative % inhibition ([1]; 5 µM) [%] | relative % inhibition ([2]; 0.5 µM) [%] | relative % inhibition ([2]; 5 µM) [%]
COc1nc(Nc2ccc(C(C)C)cc2)nc(OC)n1 | 24.9 | 0.105 | -0.358 | -10.9
O=C(NC1CCN(Cc2ccccc2)CC1)c1cc(-c2cccnc2)nc2ccc(Cl)cc12 | 3.2 | 46.2 | -30.4 | -0.963
Clc1cc(Br)ccc1-c1ccc(CNCC2CCNCC2)o1 | 92.6 | 100 | 36.1 | 89.9
CCOc1ccc2nc(C)cc(Nc3ccc(N(C)C)cc3)c2c1 | 15.2 | -42.1 | -6.75 | -10.3
c1ccc2cc3c(Nc4ccc(N5CCOCC5)cc4)ccnc3cc2c1 | -11.9 | 12.3 | 9.42 | 36.1
CC(O)(c1ccc(Cl)cc1)C(CN1CCCCC1)c1ccccc1 (stereo unspecified) | 20 | 59.1 | 14 | 22.3
OC1CCCCC1C1(NC(=S)Nc2ccccc2)CCCCC1 (stereo unspecified) | 2.55 | 71.5 | 33.8 | 90.8
CCOc1ccc2c(c1)CN(Cc1ccc(Cl)cc1)CO2 | 15.1 | 84.1 | 16.2 | 41.4
O=C(Cc1ccccc1)NC(c1ccc(Cl)cc1)c1c(O)ccc2ccccc12 (stereo unspecified) | 14.2 | 104 | 1.94 | 27.6
O=C(Nc1ccc(Cl)cc1)N1CCN(c2ccc3nncn3n2)CC1 | 18 | 6.7 | 4.09 | -7.25
CCOC(=O)C1(Cc2ccccc2)CCN(Cc2cccc(OC)c2O)CC1 | 14.7 | 52.6 | -5.97 | 22.8
CCN1CCN(c2c(C(=O)c3ccccc3)cnc3cc(OC)c(OC)cc23)CC1 | 2.47 | -13.5 | 12.1 | -8.91
CN(C)c1ccc(N2C(N)=NC(N)=NC2(C)C)cc1 | -7.59 | -3.16 | 20.3 | -8.27
CCN(CC)CCNc1ccnc2cc3ccccc3cc12 | 99.4 | 100 | 25.4 | 43.7
